Results on 32 compounds are retold here after PubChem BioAssay.

Calls of active or inactive are those of the source.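 Rule for the calls, unless noted: active = compounds whose cell count with miR-34 switched on is under 0.7 times the count with it off; inactive = the rest.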

Assay [1] is described as follows: viability loss with induced miR-34 in A549 – imaging, A549 dox-inducible miR-34, nuclei and caspase counts, primary screen (AID 1347080). As to conditions: A549 miR-34 inducible, Hoechst nuclei count, 48 h.
A short description of assay [2]: chitosan synthesis blockers in C. neoformans – flow cytometry, Cibacron Brilliant Red staining (AID 1347148; call rule not given here;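 note: compound exposure lasted three days at 37 degrees C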). As to conditions: Cryptococcus neoformans chitosan, stronger effect = lower value; at 10 µM unless noted.
[3] abbreviates: stronger effect = lower value, cell number ratio, induced over uninduced.
[4] abbreviates: measured here: relative caspase fold change +Dox/-Dox.
The mark [5] stands for this setting: measured here: total cells with miR-34 induction, stronger effect = lower value.
[6] abbreviates: measured here: total cells without miR-34 induction.

Regarding `CCCCCCCC/C=C\CCCCCCCC(=O)Nc1ccccc1`, the fold change in assay [1] (setting [3]) is 1.04 (inactive); in assay [1] (setting [4]), 0.81. The cell count was found to be 6190 in assay [1] (setting [5]) and 5950 in assay [1] (setting [6]).
Turning to `C=C1[C@@H](O)[C@@H]2O[C@@]3(CCC2O[C@@H]1[C@@H](O)C[C@H](C)C1O[C@@]2(CCCCO2)CC[C@H]1C)CC[C@H](/C=C/[C@@H](C)[C@@H]1CC(C)=C[C@@]2(O[C@H](C[C@@](C)(O)C(=O)O)CC[C@H]2O)O1)O3` (stereo not given in full), the fold change was 0.897 (inactive) in assay [1] (setting [3]) and 0.814 in assay [1] (setting [4]). Moreover, the values for the cell count in assay [1] (setting [5]) and in assay [1] (setting [6]) were 423 and 472, respectively.
In the case of `CC1OC(=O)C(C(C)C)NC(=O)C(C(C)C)OC(=O)C(C(C)C)NC(=O)C(C)OC(=O)C(C(C)C)NC(=O)C(C(C)C)OC(=O)C(C(C)C)NC(=O)C(C)OC(=O)C(C(C)C)NC(=O)C(C(C)C)OC(=O)C(C(C)C)NC1=O` (stereo not given), the fold change was 0.784 (inactive) in assay [1] (stronger effect = lower value) and 1.28 in assay [1] (setting [4]). Further, the cell count in assay [1] (setting [5]) turned out to be 1020; in assay [1] (setting [6]) it was 1300.
With `COc1ccc2cc(C(C#N)OC(=O)OCC3OC3c3ccccc3)ccc2c1` (stereo not given), the results for the fold change in assay [1] (setting [3]) and in assay [1] (setting [4]) were 0.914 (inactive) and 0.565, respectively. Besides, the cell count in assay [1] (setting [5]) came out at 5380; in assay [1] (setting [6]), 5890.
With `CCCCCc1cc(O)c2c(c1)OC(C)(C)[C@@H]1CCC(C(=O)O)=CC21` (stereo not given in full), the figures for the fold change in assay [1] (stronger effect = lower value) and in assay [1] (setting [4]) were 0.953 (inactive) and 1.25, respectively. The cell count in assay [1] (setting [5]) worked out at 5920; in assay [1] (setting [6]), 6210.
With `OOCCC/C=C/c1ccccc1`, the fold change in assay [1] (setting [3]) is 0.959 (inactive); in assay [1] (setting [4]) it was 0.789. Further, the results for the cell count in assay [1] (setting [5]) and in assay [1] (setting [6]) were 5730 and 5970, respectively.
For `CCCCCCC(C)(C)c1cc(OC)c2c(c1)OC(C)(C)[C@@H]1CC=C(C)C[C@@H]21`, the fold change was 1.09 (inactive) in assay [1] (stronger effect = lower value) and 0.441 in assay [1] (setting [4]). Further, the cell count in assay [1] (setting [5]) was found to be 6970; in assay [1] (setting [6]), 6400.
Consider `C=C(C)[C@@H]1CCC(C)=C[C@H]1c1c(C)cc(O)cc1O`, for which the values for the fold change in assay [1] (setting [3]) and in assay [1] (setting [4]) were 0.943 (inactive) and 0.916, respectively. In addition, the cell count amounted to 5200 in assay [1] (setting [5]) and 5510 in assay [1] (setting [6]).
`CN=C(NS(=O)(=O)c1ccc(Cl)cc1)N1CC(c2ccccc2)C(c2ccc(Cl)cc2)=N1` (stereo not given): the fold change in assay [1] (setting [3]) is 0.741 (inactive); in assay [1] (setting [4]), 0.564. The cell count in assay [1] (setting [5]) came to 4700; in assay [1] (setting [6]), 6340.
For `COc1cc(CNC(=O)CCCCCCC(C)C)c(I)cc1O`, the figures for the fold change in assay [1] (setting [3]) and in assay [1] (setting [4]) were 1.02 (inactive) and 0.817, respectively. The values for the cell count in assay [1] (setting [5]) and in assay [1] (setting [6]) were 5730 and 5600, respectively.
For the compound `CCCCC/C=C\C/C=C\C/C=C\C/C=C\CCCC(=O)NCCCl`, the fold change in assay [1] (setting [3]) was 1.01 (inactive); in assay [1] (setting [4]) it was 1.15. The cell count is 6340 in assay [1] (setting [5]) and 6270 in assay [1] (setting [6]).
For `c1cc2cc(N3CCNCC3)ccc2cn1`, the fold change in assay [1] (setting [3]) is 0.956 (inactive); in assay [1] (setting [4]) it was 0.665. The cell count in assay [1] (setting [5]) stood at 5380; in assay [1] (setting [6]) it was 5630.
In the case of `CC1OC(O[C@H]2C[C@@H](O)[C@]3(CO)[C@H]4[C@H](O)C[C@]5(C)[C@@H](C6=CC(=O)OC6)CC[C@]5(O)[C@@H]4CC[C@]3(O)C2)C(O)C(O)C1O` (stereo not given in full), the fold change in assay [1] (stronger effect = lower value) was 0.802 (inactive); in assay [1] (setting [4]) it was 1.17. Besides, the cell count in assay [1] (setting [5]) stood at 286; in assay [1] (setting [6]), 356.
As for `C=C(C)[C@@H]1CCC(C)=C[C@H]1c1c(O)cc(O)cc1CCCCC`, the fold change in assay [1] (setting [3]) was 0.914 (inactive); in assay [1] (setting [4]), 1.35. The cell count came out at 5030 in assay [1] (setting [5]) and 5500 in assay [1] (setting [6]).
`CCCCC/C=C\C/C=C\C/C=C\C/C=C\CCCC(=O)Nc1ccc([N+](=O)[O-])cc1`: the fold change was 1.04 (inactive) in assay [1] (setting [3]) and 1.21 in assay [1] (setting [4]). The cell count in assay [1] (setting [5]) came out at 5860; in assay [1] (setting [6]), 5630.
Turning to `CCCCC/C=C\C/C=C\C/C=C\C/C=C\CCCC(=O)NCCF`, the fold change in assay [1] (setting [3]) is 1 (inactive); in assay [1] (setting [4]) it was 1.18. For the same compound, the cell count in assay [1] (setting [5]) and in assay [1] (setting [6]) was 5320 throughout.
For the compound `CCCCC/C=C\C/C=C\C/C=C\C/C=C\CCC(C)C(=O)NCCF` (stereo not given), the fold change in assay [1] (setting [3]) was 1.05 (inactive); in assay [1] (setting [4]) it was 1.21. Also, the cell count in assay [1] (setting [5]) stood at 5220; in assay [1] (setting [6]) it was 4990.
Take `C=C1[C@@H](C)[C@H]2[C@H](Cc3ccccc3)NC(=O)C23[C@H](OC(C)=O)/C=C/[C@](C)(O)C(=O)[C@@H](C)C/C=C/[C@H]3[C@@H]1O` (stereo not given in full): the values for the fold change in assay [1] (setting [3]) and in assay [1] (setting [4]) were 1.3 (inactive) and 0.464, respectively. The cell count in assay [1] (setting [5]) amounted to 990; in assay [1] (setting [6]), 762.
Taken in the same sequence, the figures for `CCCCC/C=C\C/C=C\C/C=C\C/C=C\CCCC(=O)NC(CO)CO` were 0.961 (inactive), 0.877, 5640 and 5870.
As to `CC[C@@]1(O)C(=O)OCc2c1cc1n(c2=O)-c2cc3ccccc3nc2C1`, the fold change in assay [1] (stronger effect = lower value) was 1.01 (inactive); in assay [1] (setting [4]) it was 0.79. The figures for the cell count in assay [1] (setting [5]) and in assay [1] (setting [6]) were 1320 and 1300, respectively.
Taken in the same sequence, the figures for `CCCCCCC(=O)O[C@H]1CC[C@H]2[C@@H]3C[C@@H](O)C4=CC(=O)CC[C@]4(C)[C@H]3CC[C@]12C` were 0.966 (inactive), 0.446, 5500 and 5700.
On to `C=C(C)[C@@H]1CCC(C)=C[C@H]1C1=C(O)C(=O)C(CCCCC)=CC1=O`, for which the fold change in assay [1] (setting [3]) is 1.08 (inactive); in assay [1] (setting [4]), 0.935. The cell count in assay [1] (setting [5]) turned out to be 5410; in assay [1] (setting [6]) it was 5000.
`c1cc(N2CCNCC2)c2cnccc2c1`: the fold change in assay [1] (setting [3]) is 0.965 (inactive); in assay [1] (setting [4]) it was 0.639. Further, the cell count in assay [1] (setting [5]) worked out at 5540; in assay [1] (setting [6]), 5740.
In the case of `C=C(C)[C@H]1O[C@H]2CC[C@@]3(C)[C@@](O)(CC[C@H]4[C@@H]5OC(C)(C)[C@H]6C[C@@H]7C(=C)Cc8c(Cl)cc9[nH]c(c5c9c8[C@@]76O)[C@@]43C)[C@]23O[C@@H]3[C@H]1O`, the fold change in assay [1] (stronger effect = lower value) was 1.28 (inactive); in assay [1] (setting [4]), 1.48. Further, the cell count was 1060 in assay [1] (setting [5]) and 826 in assay [1] (setting [6]).
`CCCCC/C=C\C/C=C\C/C=C\C/C=C\CCCC(=O)OCCN`: the results for the fold change in assay [1] (setting [3]) and in assay [1] (setting [4]) were 0.993 (inactive) and 0.893, respectively. Further, the cell count in assay [1] (setting [5]) was found to be 5780; in assay [1] (setting [6]) it was 5820.
`CCCCCC(/C=C/C=O)OO` (stereo not given): the fold change is 0.987 (inactive) in assay [1] (setting [3]) and 1.26 in assay [1] (setting [4]). Moreover, the values for the cell count in assay [1] (setting [5]) and in assay [1] (setting [6]) were 5780 and 5860, respectively.
Turning to `CCCCC/C=C\C/C=C\C/C=C\C/C=C\CCCC(=O)NCCOP(=O)(O)O`, the fold change is 0.994 (inactive) in assay [1] (setting [3]) and 0.95 in assay [1] (setting [4]). Besides, the cell count in assay [1] (setting [5]) was 5850; in assay [1] (setting [6]) it was 5880.
In the case of `c1cc2ccc(N3CCNCC3)cc2cn1`, the fold change was 0.985 (inactive) in assay [1] (setting [3]) and 0.763 in assay [1] (setting [4]). Besides, the values for the cell count in assay [1] (setting [5]) and in assay [1] (setting [6]) were 5520 and 5610, respectively.
On to `CCCCC/C=C\C/C=C\C/C=C\C/C=C\CCCC(=O)N[C@@H](CO)C(=O)O`, for which the fold change in assay [1] (setting [3]) is 1.06 (inactive); in assay [1] (setting [4]), 1.04. For the same compound, the cell count in assay [1] (setting [5]) came out at 5850; in assay [1] (setting [6]), 5540.
On to `C[C@@H]1CC([C@H](O)CC2CC(=O)NC(=O)C2)C(=O)[C@@H](C)C1` (stereo not given in full), for which the fold change in assay [1] (stronger effect = lower value) is 1.01 (inactive); in assay [1] (setting [4]), 1.96. Also, the cell count in assay [1] (setting [5]) came out at 1800; in assay [1] (setting [6]), 1780.
Regarding `N#CC(C#N)=NNc1ccc(OC(F)(F)F)cc1`, the figures for the fold change in assay [1] (stronger effect = lower value) and in assay [1] (setting [4]) were 1.05 (inactive) and 0.834, respectively. Further, the cell count in assay [1] (setting [5]) came to 1180; in assay [1] (setting [6]), 1130. In addition, the fold fluorescence in assay [2] was 9.07 [at 196.7 µM] (inactive).
The like results for `COC[C@H]1OC(=O)c2coc3c2[C@@]1(C)C1=C(C3=O)[C@@H]2CCC(=O)[C@@]2(C)C[C@H]1OC(C)=O` were, in that order, 0.997 (inactive), 1.29, 1550, 1560 and 5.16 [at 116.7 µM] (inactive).
